Measured values taken from article PMC7862700, “An all-to-all approach to the identification of sequence-specific readers for epigenetic DNA modifications on cytosine”.

Columns and labels:
Experiment in all cases: DAPPL (digital affinity profiling via proximity ligation, sequencing); 10 mM Tris-HCl pH 7.5, 50 mM NaCl, 1 mM DTT, 4% glycerol, room temperature, 30 min; GST-TFs on glutathione beads, 16-mer random dsDNA library, 0.1% formaldehyde crosslink after washing; high values mean tight binding
Settings in all cases: protein: recombinant; tags: N-terminal GST; dsDNA, one strand shown
ELK1 = target: T1, ELK1 (Homo sapiens, UniProt P19419 1-428)
T1 sequence: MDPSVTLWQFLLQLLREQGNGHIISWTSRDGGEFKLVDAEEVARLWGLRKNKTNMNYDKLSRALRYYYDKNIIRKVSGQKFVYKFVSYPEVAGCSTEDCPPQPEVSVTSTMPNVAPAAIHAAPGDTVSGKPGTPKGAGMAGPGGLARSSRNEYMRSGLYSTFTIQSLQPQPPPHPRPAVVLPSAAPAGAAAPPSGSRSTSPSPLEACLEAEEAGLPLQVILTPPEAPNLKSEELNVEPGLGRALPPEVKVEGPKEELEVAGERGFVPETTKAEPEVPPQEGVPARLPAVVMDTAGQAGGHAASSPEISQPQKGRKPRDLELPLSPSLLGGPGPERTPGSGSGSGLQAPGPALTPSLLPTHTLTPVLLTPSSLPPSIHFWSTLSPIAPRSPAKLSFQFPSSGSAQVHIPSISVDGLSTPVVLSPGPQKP
Method in brief: (§1)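 After expression in yeast as GST fusions, human transcription factors were bound to glutathione beads, DNA-barcoded and mixed with a tag-only sample. The pools were incubated with 200 nmole of a 16-mer random double-stranded DNA library in Tris/NaCl/DTT/glycerol buffer (30 min, room temperature), washed and crosslinked with 0.1% formaldehyde. Proximity ligation with BsaI/T4 ligase ran for 1 h at 37 °C, before PCR amplification and sequencing on an Illumina NextSeq500. Binding signal is a hexamer's read frequency for a factor divided by its frequency for the tag-only sample.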

GABPA = target: T2, GABPA (Homo sapiens, UniProt Q06546 1-454)
T2 sequence: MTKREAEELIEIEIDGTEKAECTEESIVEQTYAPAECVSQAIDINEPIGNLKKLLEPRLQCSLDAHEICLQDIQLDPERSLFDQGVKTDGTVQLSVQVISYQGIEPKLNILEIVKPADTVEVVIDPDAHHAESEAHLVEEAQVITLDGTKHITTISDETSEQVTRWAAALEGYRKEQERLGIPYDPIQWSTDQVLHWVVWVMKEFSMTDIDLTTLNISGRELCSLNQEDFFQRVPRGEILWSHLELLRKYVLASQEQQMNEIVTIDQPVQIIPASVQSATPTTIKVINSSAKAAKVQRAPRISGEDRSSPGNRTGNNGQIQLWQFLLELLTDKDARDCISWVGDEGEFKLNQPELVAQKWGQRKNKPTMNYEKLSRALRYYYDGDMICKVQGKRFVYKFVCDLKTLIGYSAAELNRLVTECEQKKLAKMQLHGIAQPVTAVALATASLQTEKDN
Method in brief: as §1

ERG = target: T3, ERG (Homo sapiens, UniProt P11308 1-479)
T3 sequence: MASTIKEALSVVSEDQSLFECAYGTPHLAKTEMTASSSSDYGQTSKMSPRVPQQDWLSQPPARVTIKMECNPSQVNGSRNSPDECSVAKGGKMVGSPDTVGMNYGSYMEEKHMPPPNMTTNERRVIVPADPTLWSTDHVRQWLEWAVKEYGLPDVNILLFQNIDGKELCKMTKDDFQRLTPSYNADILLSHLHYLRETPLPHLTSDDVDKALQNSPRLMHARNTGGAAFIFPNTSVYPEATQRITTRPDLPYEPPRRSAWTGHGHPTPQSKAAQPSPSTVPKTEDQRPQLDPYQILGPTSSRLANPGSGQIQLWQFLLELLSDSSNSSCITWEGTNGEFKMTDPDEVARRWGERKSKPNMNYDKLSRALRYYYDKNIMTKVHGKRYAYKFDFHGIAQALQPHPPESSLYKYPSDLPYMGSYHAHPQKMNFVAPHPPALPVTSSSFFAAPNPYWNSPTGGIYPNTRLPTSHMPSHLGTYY
Method in brief: as §1

ELF1 = ELF1 (Homo sapiens, UniProt P32519 1-619)
Method in brief: as §1

EHF = target: T4, EHF (Homo sapiens, UniProt Q9NZC4 1-300)
T4 sequence: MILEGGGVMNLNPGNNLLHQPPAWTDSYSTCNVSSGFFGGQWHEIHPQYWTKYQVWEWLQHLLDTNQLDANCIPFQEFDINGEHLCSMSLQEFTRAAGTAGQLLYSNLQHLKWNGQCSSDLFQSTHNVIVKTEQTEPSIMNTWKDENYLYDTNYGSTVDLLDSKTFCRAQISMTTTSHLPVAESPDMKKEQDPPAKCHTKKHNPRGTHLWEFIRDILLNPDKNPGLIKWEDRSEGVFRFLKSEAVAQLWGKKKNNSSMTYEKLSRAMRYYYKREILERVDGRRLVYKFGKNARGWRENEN
Method in brief: as §1

SPIB = SPIB (Homo sapiens, UniProt Q01892 1-262)
Method in brief: as §1

ELK3 = target: T5, ELK3 (Homo sapiens, UniProt P41970 1-407)
T5 sequence: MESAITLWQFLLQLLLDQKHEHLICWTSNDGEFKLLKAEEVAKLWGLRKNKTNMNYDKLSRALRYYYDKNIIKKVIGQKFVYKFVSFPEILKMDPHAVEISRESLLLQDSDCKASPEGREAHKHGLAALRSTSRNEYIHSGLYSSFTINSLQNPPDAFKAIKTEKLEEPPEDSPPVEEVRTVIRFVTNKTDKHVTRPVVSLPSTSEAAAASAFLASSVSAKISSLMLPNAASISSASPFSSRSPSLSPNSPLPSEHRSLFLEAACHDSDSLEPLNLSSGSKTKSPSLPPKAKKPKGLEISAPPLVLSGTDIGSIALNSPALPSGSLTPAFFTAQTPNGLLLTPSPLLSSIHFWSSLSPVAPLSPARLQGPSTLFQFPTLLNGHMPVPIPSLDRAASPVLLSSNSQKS
Method in brief: as §1

ETV5 = ETV5 (Homo sapiens, UniProt P41161 1-510)
Method in brief: as §1

ELF4 = ELF4 (Homo sapiens, UniProt Q99607 1-663)
Method in brief: as §1

ELK4 = target: T6, ELK4 (Homo sapiens, UniProt P28324-2 1-405)
T6 sequence: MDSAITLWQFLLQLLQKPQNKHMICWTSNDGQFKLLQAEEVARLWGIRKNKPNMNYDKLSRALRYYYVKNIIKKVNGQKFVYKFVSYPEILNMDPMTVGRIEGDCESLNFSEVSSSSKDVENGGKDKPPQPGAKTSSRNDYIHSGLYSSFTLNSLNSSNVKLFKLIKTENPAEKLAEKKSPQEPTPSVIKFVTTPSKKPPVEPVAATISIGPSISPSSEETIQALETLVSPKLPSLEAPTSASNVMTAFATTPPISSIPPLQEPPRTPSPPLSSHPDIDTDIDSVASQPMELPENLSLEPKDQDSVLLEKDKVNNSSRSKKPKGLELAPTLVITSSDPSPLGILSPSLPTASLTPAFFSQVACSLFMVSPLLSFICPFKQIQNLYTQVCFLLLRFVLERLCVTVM
Method in brief: as §1

ELF3 = target: T7, ELF3 (Homo sapiens, UniProt P78545 1-371)
T7 sequence: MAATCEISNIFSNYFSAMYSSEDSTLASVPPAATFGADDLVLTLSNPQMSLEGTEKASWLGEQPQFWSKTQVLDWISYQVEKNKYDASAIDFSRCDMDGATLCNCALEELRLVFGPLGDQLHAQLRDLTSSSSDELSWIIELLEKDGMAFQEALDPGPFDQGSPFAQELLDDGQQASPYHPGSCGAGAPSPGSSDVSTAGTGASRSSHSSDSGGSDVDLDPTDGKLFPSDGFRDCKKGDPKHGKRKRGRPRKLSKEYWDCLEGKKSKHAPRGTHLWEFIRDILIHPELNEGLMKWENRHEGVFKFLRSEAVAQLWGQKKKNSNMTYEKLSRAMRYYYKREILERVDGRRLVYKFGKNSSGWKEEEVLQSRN
Method in brief: as §1

ETV1 = ETV1 (Homo sapiens, UniProt P50549 1-477)
Method in brief: as §1

ERF = target: T8, ERF (Homo sapiens, UniProt P50548 1-548)
T8 sequence: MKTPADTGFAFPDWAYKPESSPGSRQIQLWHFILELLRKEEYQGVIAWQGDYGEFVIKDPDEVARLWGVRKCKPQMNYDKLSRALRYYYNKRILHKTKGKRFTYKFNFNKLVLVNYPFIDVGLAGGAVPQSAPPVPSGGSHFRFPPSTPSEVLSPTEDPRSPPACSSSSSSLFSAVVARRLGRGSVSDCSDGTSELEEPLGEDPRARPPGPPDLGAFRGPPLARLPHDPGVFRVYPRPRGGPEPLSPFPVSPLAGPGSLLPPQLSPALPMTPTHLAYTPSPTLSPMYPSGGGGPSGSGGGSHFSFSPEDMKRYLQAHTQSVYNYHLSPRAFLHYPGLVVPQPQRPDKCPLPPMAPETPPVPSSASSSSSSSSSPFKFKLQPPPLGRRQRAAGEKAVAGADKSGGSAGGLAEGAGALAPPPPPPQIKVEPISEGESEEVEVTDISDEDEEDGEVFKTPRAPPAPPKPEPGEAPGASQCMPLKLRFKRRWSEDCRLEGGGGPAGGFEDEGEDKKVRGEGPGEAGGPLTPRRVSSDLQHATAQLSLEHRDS
Method in brief: as §1

ETV3L = target: T9, ETV3L (Homo sapiens, UniProt Q6ZN32 1-361)
T9 sequence: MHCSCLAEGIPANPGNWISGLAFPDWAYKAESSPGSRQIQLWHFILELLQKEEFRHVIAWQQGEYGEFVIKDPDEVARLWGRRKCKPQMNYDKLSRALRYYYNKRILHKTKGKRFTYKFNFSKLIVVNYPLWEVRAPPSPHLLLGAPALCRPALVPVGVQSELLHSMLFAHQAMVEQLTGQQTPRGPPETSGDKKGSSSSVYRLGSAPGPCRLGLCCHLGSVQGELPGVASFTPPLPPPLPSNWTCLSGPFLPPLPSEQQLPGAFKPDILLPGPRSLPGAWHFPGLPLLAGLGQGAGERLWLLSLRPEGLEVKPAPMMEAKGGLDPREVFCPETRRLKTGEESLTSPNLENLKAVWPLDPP
Method in brief: as §1

ETS2 = target: T10, ETS2 (Homo sapiens, UniProt P15036 1-469)
T10 sequence: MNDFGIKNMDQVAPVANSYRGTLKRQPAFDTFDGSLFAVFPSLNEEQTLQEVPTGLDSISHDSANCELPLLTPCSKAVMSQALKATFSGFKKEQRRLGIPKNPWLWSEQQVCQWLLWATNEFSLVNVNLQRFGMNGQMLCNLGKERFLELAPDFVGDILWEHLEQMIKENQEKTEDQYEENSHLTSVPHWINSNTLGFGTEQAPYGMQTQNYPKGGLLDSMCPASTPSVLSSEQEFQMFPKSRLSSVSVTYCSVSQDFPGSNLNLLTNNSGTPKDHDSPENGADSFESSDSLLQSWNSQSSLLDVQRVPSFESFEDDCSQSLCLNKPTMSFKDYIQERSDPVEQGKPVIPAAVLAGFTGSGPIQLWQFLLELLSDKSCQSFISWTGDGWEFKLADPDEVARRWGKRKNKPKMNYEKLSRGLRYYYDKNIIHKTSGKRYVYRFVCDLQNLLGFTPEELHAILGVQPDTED
Method in brief: as §1

SPDEF = target: T11, SPDEF (Homo sapiens, UniProt O95238 1-335)
T11 sequence: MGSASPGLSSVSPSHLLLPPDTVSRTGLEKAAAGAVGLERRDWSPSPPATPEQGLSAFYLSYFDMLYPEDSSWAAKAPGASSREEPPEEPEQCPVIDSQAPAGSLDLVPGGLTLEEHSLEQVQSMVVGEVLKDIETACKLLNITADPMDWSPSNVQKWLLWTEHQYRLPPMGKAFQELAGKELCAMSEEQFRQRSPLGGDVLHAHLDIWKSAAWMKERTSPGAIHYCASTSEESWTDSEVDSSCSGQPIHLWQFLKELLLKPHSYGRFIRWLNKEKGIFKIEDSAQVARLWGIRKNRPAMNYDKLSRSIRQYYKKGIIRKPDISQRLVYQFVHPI
Method in brief: as §1

ETV7 = target: T12, ETV7 (Homo sapiens, UniProt Q9Y603 1-341)
T12 sequence: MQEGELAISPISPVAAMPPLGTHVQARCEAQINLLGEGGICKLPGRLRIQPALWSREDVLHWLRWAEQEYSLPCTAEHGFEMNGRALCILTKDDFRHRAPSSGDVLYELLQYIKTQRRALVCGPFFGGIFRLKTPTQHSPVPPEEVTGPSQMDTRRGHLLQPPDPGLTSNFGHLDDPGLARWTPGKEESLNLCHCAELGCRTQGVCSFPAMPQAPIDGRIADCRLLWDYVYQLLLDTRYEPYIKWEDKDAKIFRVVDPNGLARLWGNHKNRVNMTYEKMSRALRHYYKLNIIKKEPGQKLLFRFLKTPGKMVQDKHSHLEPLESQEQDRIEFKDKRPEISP
Method in brief: as §1

ETV3 = target: T13, ETV3 (Homo sapiens, UniProt P41162-2 1-143)
T13 sequence: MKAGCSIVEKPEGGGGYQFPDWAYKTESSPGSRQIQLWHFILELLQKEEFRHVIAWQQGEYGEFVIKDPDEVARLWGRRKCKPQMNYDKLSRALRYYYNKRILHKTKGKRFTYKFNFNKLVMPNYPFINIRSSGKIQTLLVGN
Method in brief: as §1

ETV6 = ETV6 (Homo sapiens, UniProt P41212 1-452)
Method in brief: as §1

ETV5, sequence (P41161 whole entry): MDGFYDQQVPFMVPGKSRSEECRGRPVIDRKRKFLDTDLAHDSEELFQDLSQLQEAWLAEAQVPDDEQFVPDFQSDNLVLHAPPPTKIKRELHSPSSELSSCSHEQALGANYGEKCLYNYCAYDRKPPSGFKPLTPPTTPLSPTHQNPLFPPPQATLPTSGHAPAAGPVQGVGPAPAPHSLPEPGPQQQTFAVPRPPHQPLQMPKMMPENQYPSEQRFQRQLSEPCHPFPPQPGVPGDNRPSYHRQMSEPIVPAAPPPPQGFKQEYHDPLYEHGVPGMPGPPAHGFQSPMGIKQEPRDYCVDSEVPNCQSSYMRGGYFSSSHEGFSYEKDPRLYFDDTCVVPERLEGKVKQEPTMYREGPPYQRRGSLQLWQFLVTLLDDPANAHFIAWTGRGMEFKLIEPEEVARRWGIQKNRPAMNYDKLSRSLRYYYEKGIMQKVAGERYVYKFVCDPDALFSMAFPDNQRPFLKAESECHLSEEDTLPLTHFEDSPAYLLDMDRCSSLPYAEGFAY
ELF4, sequence (Q99607 whole entry): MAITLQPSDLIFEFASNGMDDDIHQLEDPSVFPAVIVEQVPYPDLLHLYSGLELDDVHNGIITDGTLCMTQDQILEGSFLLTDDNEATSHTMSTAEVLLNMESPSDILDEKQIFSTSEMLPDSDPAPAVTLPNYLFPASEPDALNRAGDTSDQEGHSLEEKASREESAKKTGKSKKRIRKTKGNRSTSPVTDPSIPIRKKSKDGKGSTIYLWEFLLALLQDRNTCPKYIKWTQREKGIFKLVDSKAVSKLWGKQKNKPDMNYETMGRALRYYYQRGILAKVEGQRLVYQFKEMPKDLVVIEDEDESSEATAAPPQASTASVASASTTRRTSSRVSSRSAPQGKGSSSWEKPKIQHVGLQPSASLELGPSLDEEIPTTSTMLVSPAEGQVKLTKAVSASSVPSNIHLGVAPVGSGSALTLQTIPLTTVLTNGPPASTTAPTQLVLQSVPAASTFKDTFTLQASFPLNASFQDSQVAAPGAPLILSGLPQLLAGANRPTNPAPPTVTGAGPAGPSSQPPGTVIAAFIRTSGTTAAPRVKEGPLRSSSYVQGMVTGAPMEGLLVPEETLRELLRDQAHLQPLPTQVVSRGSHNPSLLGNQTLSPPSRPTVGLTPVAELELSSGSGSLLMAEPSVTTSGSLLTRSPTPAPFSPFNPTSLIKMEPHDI
ETV6, sequence (P41212 whole entry): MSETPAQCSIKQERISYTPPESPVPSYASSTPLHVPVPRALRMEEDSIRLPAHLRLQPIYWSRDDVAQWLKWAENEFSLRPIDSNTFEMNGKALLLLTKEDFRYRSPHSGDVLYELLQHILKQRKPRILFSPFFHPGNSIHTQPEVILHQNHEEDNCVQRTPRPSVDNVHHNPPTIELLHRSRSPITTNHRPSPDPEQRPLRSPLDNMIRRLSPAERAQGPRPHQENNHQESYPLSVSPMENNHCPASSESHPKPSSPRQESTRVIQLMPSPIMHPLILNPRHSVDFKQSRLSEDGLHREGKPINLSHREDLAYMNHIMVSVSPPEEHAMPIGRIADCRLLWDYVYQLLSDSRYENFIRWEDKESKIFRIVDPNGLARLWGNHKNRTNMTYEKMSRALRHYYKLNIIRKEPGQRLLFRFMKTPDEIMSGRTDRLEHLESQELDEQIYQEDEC
SPIB, sequence (Q01892 whole entry): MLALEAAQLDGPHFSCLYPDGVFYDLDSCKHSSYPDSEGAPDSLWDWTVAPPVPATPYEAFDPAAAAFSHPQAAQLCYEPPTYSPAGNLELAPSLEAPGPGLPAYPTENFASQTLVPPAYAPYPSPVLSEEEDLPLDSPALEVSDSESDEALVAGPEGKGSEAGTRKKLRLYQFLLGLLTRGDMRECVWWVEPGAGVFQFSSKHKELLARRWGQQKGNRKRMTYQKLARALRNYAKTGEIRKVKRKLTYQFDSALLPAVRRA
ELF1, sequence (P32519 whole entry): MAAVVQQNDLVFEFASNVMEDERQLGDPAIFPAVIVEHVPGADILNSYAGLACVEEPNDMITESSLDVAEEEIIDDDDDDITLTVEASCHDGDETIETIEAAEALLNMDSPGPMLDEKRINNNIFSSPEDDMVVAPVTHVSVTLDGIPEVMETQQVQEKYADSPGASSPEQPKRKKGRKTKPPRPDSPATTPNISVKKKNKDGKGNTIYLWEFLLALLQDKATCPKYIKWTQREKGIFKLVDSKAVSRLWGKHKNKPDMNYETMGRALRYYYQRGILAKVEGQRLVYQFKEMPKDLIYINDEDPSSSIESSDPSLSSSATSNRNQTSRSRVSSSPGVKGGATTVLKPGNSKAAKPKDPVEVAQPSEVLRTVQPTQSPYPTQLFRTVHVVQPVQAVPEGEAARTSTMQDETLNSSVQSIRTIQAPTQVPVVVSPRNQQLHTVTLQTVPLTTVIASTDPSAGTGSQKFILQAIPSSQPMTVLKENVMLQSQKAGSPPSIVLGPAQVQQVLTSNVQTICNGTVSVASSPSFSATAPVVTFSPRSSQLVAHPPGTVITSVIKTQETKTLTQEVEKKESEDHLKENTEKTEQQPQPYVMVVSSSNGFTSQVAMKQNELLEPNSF
ETV1, sequence (P50549 whole entry): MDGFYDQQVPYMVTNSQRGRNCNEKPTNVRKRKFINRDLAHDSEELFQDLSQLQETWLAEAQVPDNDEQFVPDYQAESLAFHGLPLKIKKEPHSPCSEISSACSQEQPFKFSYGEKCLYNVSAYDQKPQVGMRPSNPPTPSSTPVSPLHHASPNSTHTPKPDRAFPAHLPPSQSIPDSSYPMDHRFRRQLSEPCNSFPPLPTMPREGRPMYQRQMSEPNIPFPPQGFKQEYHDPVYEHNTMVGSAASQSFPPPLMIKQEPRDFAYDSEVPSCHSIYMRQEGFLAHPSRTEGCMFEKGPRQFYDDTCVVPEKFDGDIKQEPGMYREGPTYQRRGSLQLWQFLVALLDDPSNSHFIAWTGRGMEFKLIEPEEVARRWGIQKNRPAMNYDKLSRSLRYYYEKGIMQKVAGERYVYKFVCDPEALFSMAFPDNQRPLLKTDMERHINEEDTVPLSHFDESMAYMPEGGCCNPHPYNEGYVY

GGACTT
binding signal (ELK1): 1.24 fold enrichment (6-mer frequency, TF over GST control)
binding signal (GABPA): 1.16 fold enrichment (6-mer frequency, TF over GST control)
binding signal (ERG): 1.17 fold enrichment (6-mer frequency, TF over GST control)
binding signal (ELF1): 1.16 fold enrichment (6-mer frequency, TF over GST control)
binding signal (EHF): 1.11 fold enrichment (6-mer frequency, TF over GST control)
binding signal (SPIB): 1.11 fold enrichment (6-mer frequency, TF over GST control)
binding signal (ELK3): 1.11 fold enrichment (6-mer frequency, TF over GST control)
binding signal (ETV5): 1.15 fold enrichment (6-mer frequency, TF over GST control)
binding signal (ELF4): 1.09 fold enrichment (6-mer frequency, TF over GST control)
binding signal (ELK4): 1.08 fold enrichment (6-mer frequency, TF over GST control)
binding signal (ELF3): 1.06 fold enrichment (6-mer frequency, TF over GST control)
binding signal (ETV1): 1.22 fold enrichment (6-mer frequency, TF over GST control)
binding signal (ERF): 1.01 fold enrichment (6-mer frequency, TF over GST control)
binding signal (ETV3L): 1.1 fold enrichment (6-mer frequency, TF over GST control)
binding signal (ETS2): 1.13 fold enrichment (6-mer frequency, TF over GST control)
binding signal (SPDEF): 1.08 fold enrichment (6-mer frequency, TF over GST control)
binding signal (ETV7): 1.13 fold enrichment (6-mer frequency, TF over GST control)
binding signal (ETV3): 1.27 fold enrichment (6-mer frequency, TF over GST control)
binding signal (ETV6): 1.13 fold enrichment (6-mer frequency, TF over GST control)
